Outcome data for 40 compounds are collected here from PubChem BioAssay (EPA / NIEHS).

Results filed as inconclusive are left out. Active and inactive are the calls of the source. The calls were made as follows: active = hit-call score of the fitted dose curve at least 0.9, where 1 is the maximum; inconclusive = response in the unintended direction; inactive = score below 0.9.

Chain of Oxysterols receptor LXR-beta (Homo sapiens) (P55055 whole entry, looked up, the tested form may be a part): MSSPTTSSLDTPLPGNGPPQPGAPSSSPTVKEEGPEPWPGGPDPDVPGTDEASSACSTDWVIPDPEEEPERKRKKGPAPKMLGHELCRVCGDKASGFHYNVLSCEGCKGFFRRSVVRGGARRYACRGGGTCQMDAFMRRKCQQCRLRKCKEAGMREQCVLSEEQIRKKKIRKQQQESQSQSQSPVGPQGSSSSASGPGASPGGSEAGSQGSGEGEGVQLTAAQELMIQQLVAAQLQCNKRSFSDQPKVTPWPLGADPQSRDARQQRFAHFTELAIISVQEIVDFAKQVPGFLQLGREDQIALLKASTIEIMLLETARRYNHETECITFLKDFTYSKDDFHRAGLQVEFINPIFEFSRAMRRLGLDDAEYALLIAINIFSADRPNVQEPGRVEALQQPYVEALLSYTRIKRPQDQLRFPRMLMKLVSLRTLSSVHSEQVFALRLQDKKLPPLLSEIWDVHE

The test addresses Oxysterols receptor LXR-beta (Homo sapiens) (UniProt P55055). In words: ATG_LXRb_TRANS: Attagene TRANS-FACTORIAL HepG2 Assay for human Liver X Receptor beta (LXRb) (AID 2282981). To be noted: HepG2 Attagene TRANS GAL4-LXRb reporter, mRNA. How it is done:
ATG_TRANS is a cell-based, multiplexed-readout assay that uses HepG2, a human liver cell line, with measurements taken at 24 hours after chemical dosing in a 24-well plate.ATG_LXRb_TRANS is one of 30 assay component(s) measured or calculated from the ATG_TRANS assay. It is designed to make measurements of mRNA induction, a form of inducible reporter, as detected with fluorescence intensity signals by Reverse transcription polymerase chain reaction (RT-PCR) and Capillary electrophoresis technology.Data from the assay component ATG_LXRb_TRANS was analyzed into 1 assay endpoint. This assay endpoint, ATG_LXRb_TRANS, was analyzed in the positive analysis fitting direction relative to DMSO as the negative control and baseline of activity. Using a type of inducible reporter, measures of mRNA for gain-of-signal activity can be used to understand the reporter gene at the transcription factor-level as they relate to the gene NR1H2. Furthermore, this assay endpoint can be referred to as a primary readout, because this assay has produced multiple assay endpoints where this one serves a reporter gene function. To generalize the intended target to other relatable targets, this assay endpoint is annotated to the nuclear receptor intended target family, where the subfamily is non-steroidal.
Human liver HepG2 cells are transiently transfected with multiple reporter transcription units (MRTUs) in 6-well plates using FuGene 6 reagent (Roche; 3 ml FuGene/1 mg DNA). The MRTU constructs are regulated by a cis-regulating element (promoter). […] A major difference between the CIS and TRANS system is that in CIS activities of endogenous TFs are measured, whereas the TRANS assay evaluates changes in activities of exogenous, chimeric NR-Gal4 proteins. […] At the end of 24 hour incubation, total RNA was isolated using TriZol reagent (Invitrogen). The isolated RNA is then reverse-transcribed using oligo(dT) primer and Mo-MLV reverse transcriptase (Invitrogen) with DNAse I (Ambion) treatment for 30 min. The one-tenth of the produced cDNA was amplified by PCR using Taq DNA polymerase (Invitrogen) and two reporter sequence-specific primers. The PCR products were fluorescently labeled by primer extension with 6-arboxyfluorescein (6-FAM) 5'-labeled reporter sequence-specific primer (2 min at 95 C, 20 s at 68 C and 10 min at 72 C) and these products were digested with 5U of HpaI (New England Biolabs) for 2h at 37 C. The fragments were purified using Qiaquick PCR columns (Qiagen), analyzed on an ABI 3130xL genetic analyzer (Applied Biosystems) with peak positions identified by using a set of X-rhodamine (ROX)-labeled MapMarker1000 molecular weight standards (BioVentures). The raw capillary electrophoresis data was processed using Attagraph software (Attagene).
Take `Cc1cccc(Nc2ccccc2C(=O)O)c1C`: the compound was called inactive.

In the case of `CC(C)=CCC[C@H](C)CC=O`, the result was inactive. Next, `OCCCCCO`: “inactive”; `CCC(C(=O)NC(N)=O)c1ccccc1` (stereo not given): “inactive”. Next, `COc1ccnc(CS(=O)c2nc3cc(OC(F)F)ccc3[nH]2)c1OC` (stereo not given): “inactive”. The value for `OC[C@H]1O[C@H](O[C@]2(CCl)O[C@H](CCl)[C@@H](O)[C@@H]2O)[C@H](O)[C@@H](O)[C@H]1Cl` was “inactive”; that for `CNCCCC12CCC(c3ccccc31)c1ccccc12` was “inactive”; that for `c1cc(C(c2ccc(OCC3CO3)cc2)c2ccc(OCC3CO3)cc2)ccc1OCC1CO1` (stereo not given) was “inactive”.

Take `NCCCN1CCOCC1`: the outcome was inactive. The value for `CCCCCCCCCCCCN(CCCCCCCCCCCC)CCCCCCCCCCCC` was “inactive”; that for `COC(C)CCO` (stereo not given) was “inactive”. Next, `O=C(O)c1ccc([N+](=O)[O-])cc1`: “inactive”; `CN1[C@@H]2CC(OC(=O)[C@H](CO)c3ccccc3)C[C@H]1[C@@H]1O[C@@H]12` (stereo not given in full): “inactive”; `CC1CCC(C(C)(C)O)CC1` (stereo not given): “inactive”. Next, `CCc1ccc(C=O)cc1`: “inactive”; `C[C@]12CC[C@H]3[C@@H](CCC4=CC(=O)CC[C@@]43C)[C@@H]1CC[C@@H]2C(=O)CO`: “inactive”; `COc1cc(C(C)(C)C)c(O)c(C(C)(C)C)c1`: “inactive”. Consider `Cc1ccccc1C=O`, for which the call was inactive. Next, `c1ccc2[nH]ccc2c1`: “inactive”. Take `CCCCCCOC(=O)CC`: the compound was called inactive.

As to `C[C@H]1C[C@H]2[C@@H]3CCC4=CC(=O)C=C[C@]4(C)[C@@]3(F)[C@@H](O)C[C@]2(C)[C@@]1(O)C(=O)COP(=O)(O)O`, the call was inactive. `CC1CC(OC(=O)c2ccccc2O)CC(C)(C)C1` (stereo not given): the result was inactive.

Regarding `O=C(O)CN(CCN(CC(=O)O)CC(=O)O)CCN(CC(=O)O)CC(=O)O`, the outcome was inactive. The value for `C/C=C(\C)C(=O)OCc1ccccc1` was “inactive”. For the compound `O=C(Nc1ccccc1)c1cc([N+](=O)[O-])ccc1Cl`, the outcome was inactive.

Turning to `CCCCNC(=O)NS(=O)(=O)c1ccc(C)cc1`, the result was inactive. Next, `CCCCN`: “inactive”; `Cc1ccc(C(=O)O)o1`: “inactive”.

As to `CC1CCC2CC1C2(C)C` (stereo not given), the compound was classed as inactive. Next, `CC1=CC(=O)NS(=O)(=O)O1`: “inactive”; `NCCCCCCN`: “inactive”. The value for `Nc1cccc(S(=O)(=O)c2cccc(N)c2)c1` was “inactive”; that for `COc1ccc(OC)c(OC)c1` was “inactive”; that for `COc1ccc(O)cc1` was “inactive”.

In the case of `CC(C)(C#N)c1cc(Cn2cncn2)cc(C(C)(C)C#N)c1`, the compound was called inactive. Regarding `Cc1cccc(C)c1[N+](=O)[O-]`, the outcome was inactive.

On to `O=C(O)c1cccc(C(F)(F)F)c1`, for which the compound was classed as inactive. In the case of `O=[N+]([O-])c1ccc(Nc2ccc(Nc3ccccc3)c(S(=O)(=O)O)c2)c([N+](=O)[O-])c1`, the compound was classed as inactive. Next, `CC(C)(C)NC(N)=O`: “inactive”.

`O=C(O)CCCCC1CCSS1` (stereo not given): the outcome was inactive.
